Holding throughout (experiment): NCI-60 one-dose screen, 48 h (100 = growth as untreated, 0 = no growth, -100 = all killed)
What all share (settings): 10 µM unless noted

Experiment [1] has as its system SK-MEL-2 melanoma.
Experiment [2] relates to EKVX NSCLC.
For experiment [3], the system named is SN12C renal.
Experiment [4] concerns UO-31 renal.
Experiment [5] deals with TK-10 renal.
Experiment [6] has as its system ACHN renal.
The subject of experiment [7] is CAKI-1 renal.
Experiment [8] concerns A498 renal.
Experiment [9] relates to CCRF-CEM leukemia.
Experiment [10] concerns MOLT-4 leukemia.
The test system of experiment [11] is SR leukemia.
The subject of experiment [12] is RPMI-8226 leukemia.
Experiment [13] deals with OVCAR-8 ovarian.
Experiment [14] has as its system OVCAR-5 ovarian.
For experiment [15], the system named is OVCAR-4 ovarian.
The subject of experiment [16] is SK-OV-3 ovarian.
Experiment [17] deals with IGROV1 ovarian.
Experiment [18] relates to OVCAR-3 ovarian.
Experiment [19] deals with HS 578T breast.
The test system of experiment [20] is NCI/ADR-RES ovarian.

Compounds without any hit were thinned out: in the full panel of roughly 83,000, 20% have a hit.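 Single-dose data. Exposure time 48 hours. Values below 10 considered active.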 Values without a mark were called inactive. Active and inactive are the calls of the source.

Turning to `CN(CCCN(C)CCC1CCCCC1)CCC1CCCCC1`, the growth was 74.8% in experiment [1]; 61.4% in [2]; 53.1% in [3]; 49.8% in experiment [4]; 76.1% in [5]; 35.4% in experiment [6]. For the same molecule, the growth was 46.9% in [7]; 84.7% in experiment [8]; 20.9% in [9]; 20.5% in experiment [10]; -36.3% (active) in experiment [11]; 43.6% in experiment [12]. For the same molecule, the growth in experiment [13] was 67.6%; in [14], 56.4%; in [15], 59.1%; in experiment [16], 58.9%; in [17], 66.6%; in [18] it was 73.9%. The growth in experiment [19] was 51.2%; in experiment [20], 62%.
`CC(=O)NNC(=S)/N=C\C(C(=O)c1ccccc1)=C(/O)c1ccccc1`: the growth in experiment [1] is 110%; in experiment [2], 99.4%; in experiment [3], 107%; in experiment [4], 79.8%; in experiment [5], 130%; in [6] it was 99.5%. Moreover, the growth in [7] was 98.3%; in experiment [8], 105%; in [9] it was 102%; in [10] it was 93%; in experiment [11], 102%; in [12], 104%. Also, the growth in [13] is 102%; in experiment [14], 97.2%; in [15], 114%; in experiment [17], 95%; in experiment [18] it was 109%; in [19], 106%. Further, the growth in [20] is 99%.
Regarding `O=C(OCc1ccccc1)n1nnc2ccccc21`, the growth in experiment [1] was 108%; in experiment [2], 98.2%; in experiment [3], 97%; in experiment [4], 94.9%; in experiment [5] it was 107%; in [6] it was 108%. For the same molecule, the growth in experiment [7] was 93.1%; in experiment [8], 124%; in experiment [9], 111%; in experiment [10] it was 116%; in experiment [11], 107%; in experiment [12], 109%. Besides, the growth in [13] is 105%; in experiment [15], 92.3%; in experiment [16], 112%; in experiment [17], 110%; in experiment [18], 106%; in [19], 107%. The growth in experiment [20] was 111%.
With `CCOC(=N)CC(=O)Nc1cccc(C)c1Cl`, the growth was 118% in experiment [1]; 109% in experiment [2]; 98.6% in experiment [3]; 70.5% in [4]; 113% in experiment [5]; 105% in experiment [6]. The growth was 93.7% in experiment [7]; 120% in [8]; 109% in experiment [9]; 108% in [10]; 105% in [11]; 107% in experiment [12]. The growth in experiment [13] is 99.4%; in experiment [15], 106%; in experiment [16] it was 97.7%; in experiment [17], 104%; in experiment [18], 104%; in [19], 105%. In [20], the growth is 97.7%.
On to `N#Cc1ccc(OC(=O)Nc2cc(Cl)cc(Cl)c2)cc1`, for which the growth is -42.5% [100 µM] (active) in experiment [1]; -2.41% [100 µM] (active) in experiment [2]; -14% [100 µM] (active) in experiment [3]; 5.42% [100 µM] (active) in experiment [4]; -4.01% [100 µM] (active) in [5]; 0.368% [100 µM] (active) in experiment [6]. Also, the growth is -27.5% [100 µM] (active) in experiment [7]; -19.7% [100 µM] (active) in experiment [8]; 2.17% [100 µM] (active) in experiment [9]; -14.4% [100 µM] (active) in experiment [10]; -30.4% [100 µM] (active) in experiment [11]; -13% [100 µM] (active) in experiment [12]. The growth in [13] is 7.55% [100 µM] (active); in experiment [14], 9.02% [100 µM] (active); in experiment [15], 11.4% [100 µM]; in [17], 18% [100 µM]; in [18], 7.77% [100 µM] (active); in experiment [19], -11.5% [100 µM] (active). In experiment [20], the growth is -4.12% [100 µM] (active).
Turning to `N=C(N)c1nn(C2OC(CO)C(O)C2O)c2nc[nH]c(=O)c12` (stereo not drawn), the growth in [1] is -23% (active); in experiment [2], -0.273% (active); in experiment [3] it was 6.98% (active); in experiment [4] it was 13.1%; in experiment [5], -9.5% (active); in experiment [6], -5.7% (active). The growth in [7] is 1.5% (active); in [8], 15.4%; in experiment [9], -0.754% (active); in experiment [10] it was -11.9% (active); in experiment [11], -22.7% (active); in experiment [12] it was -19% (active). In addition, the growth in [13] was 7.8% (active); in experiment [14], 30.2%; in experiment [15] it was -6.89% (active); in [17], 21.8%; in [18] it was -51.9% (active); in experiment [19] it was -19.4% (active). For the same molecule, the growth in experiment [20] was -10.4% (active).
For `Cc1cc2nc(C)c(C)nc2cc1C`, the growth in [1] was 113%; in experiment [2], 98.4%; in [3], 115%; in experiment [4], 78.2%; in [5], 118%; in experiment [6], 90.7%. For the same molecule, the growth in [7] is 81.8%; in experiment [8], 114%; in [9], 102%; in experiment [10] it was 106%; in experiment [11], 96.8%; in experiment [12] it was 89.5%. Further, the growth was 94.2% in [13]; 95.3% in [14]; 99.5% in experiment [16]; 97% in [17]; 105% in experiment [18]; 108% in experiment [19]. The growth in experiment [20] was 101%.
Turning to `COc1ccc(-c2csc(NC(=O)Nc3nc(-c4ccc(OC)cc4)cs3)n2)cc1`, the growth in [1] is 116%; in [2], 72.3%; in experiment [3] it was 93.6%; in [4], 75.4%; in [5] it was 99.8%; in experiment [6], 90.1%. The growth in experiment [7] was 81.5%; in experiment [8] it was 96.3%; in [9], 76%; in [10], 34.8%; in [11], 60.2%; in experiment [12], 69.5%. For the same molecule, the growth is 70.3% in experiment [13]; 79% in experiment [15]; 116% in experiment [16]; 92.4% in [17]; 81.9% in experiment [18]; 105% in [19]. In addition, the growth in [20] is 79.2%.

These data come from PubChem BioAssay (NCI).
